# Experiments:
# Assay in all cases: DAPPL (digital affinity profiling via proximity ligation, sequencing); 10 mM Tris-HCl pH 7.5, 50 mM NaCl, 1 mM DTT, 4% glycerol, room temperature, 30 min; GST-TFs on glutathione beads, 16-mer random dsDNA library, 0.1% formaldehyde crosslink after washing; high values mean tight binding
# Details in all cases: protein: recombinant; tags: N-terminal GST; dsDNA, one strand shown
# ELK1 = target: T1, ELK1 (Homo sapiens, UniProt P19419 1-428)
# T1 sequence: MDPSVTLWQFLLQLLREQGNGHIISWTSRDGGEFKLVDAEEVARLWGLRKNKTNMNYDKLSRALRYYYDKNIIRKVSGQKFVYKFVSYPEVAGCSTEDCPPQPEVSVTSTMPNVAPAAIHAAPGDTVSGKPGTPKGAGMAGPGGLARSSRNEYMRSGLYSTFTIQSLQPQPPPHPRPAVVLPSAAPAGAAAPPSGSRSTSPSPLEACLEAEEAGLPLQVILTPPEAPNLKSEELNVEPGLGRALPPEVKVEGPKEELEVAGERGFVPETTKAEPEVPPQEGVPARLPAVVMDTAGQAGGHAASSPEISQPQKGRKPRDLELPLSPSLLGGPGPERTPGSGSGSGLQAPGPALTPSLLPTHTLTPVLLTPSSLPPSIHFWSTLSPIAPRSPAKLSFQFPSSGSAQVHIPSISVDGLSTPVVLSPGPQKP
# Method in brief: (§1)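 Binding signal is each hexamer's read frequency for a factor divided by its frequency in the tag-only sample. The factors were GST-fused human transcription factors from yeast, captured on glutathione beads, DNA-barcoded and pooled with that sample. Pools were incubated with 200 nmole of a random double-stranded 16-mer DNA library in Tris/NaCl/DTT/glycerol buffer at room temperature for 30 min, then washed, crosslinked with 0.1% formaldehyde, proximity-ligated with BsaI/T4 ligase (1 h, 37 °C), PCR-amplified and sequenced on an Illumina NextSeq500.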
# ERG = target: T2, ERG (Homo sapiens, UniProt P11308 1-479)
# T2 sequence: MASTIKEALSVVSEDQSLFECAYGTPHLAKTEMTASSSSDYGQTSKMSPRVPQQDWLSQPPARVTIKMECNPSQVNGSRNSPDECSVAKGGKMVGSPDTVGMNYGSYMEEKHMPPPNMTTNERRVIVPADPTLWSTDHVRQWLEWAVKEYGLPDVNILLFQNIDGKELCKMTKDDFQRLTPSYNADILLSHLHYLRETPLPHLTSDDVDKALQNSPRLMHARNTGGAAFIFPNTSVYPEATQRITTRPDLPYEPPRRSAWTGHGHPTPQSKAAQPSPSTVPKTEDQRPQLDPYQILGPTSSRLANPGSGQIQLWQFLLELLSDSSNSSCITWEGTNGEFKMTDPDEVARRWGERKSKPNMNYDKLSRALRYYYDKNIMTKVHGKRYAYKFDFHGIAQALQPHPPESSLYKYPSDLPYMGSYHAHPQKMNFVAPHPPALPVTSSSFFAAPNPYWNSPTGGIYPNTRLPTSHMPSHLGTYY
# Method in brief: as §1
# ETV5 = ETV5 (Homo sapiens, UniProt P41161 1-510)
# Method in brief: as §1
# ELK4 = target: T3, ELK4 (Homo sapiens, UniProt P28324-2 1-405)
# T3 sequence: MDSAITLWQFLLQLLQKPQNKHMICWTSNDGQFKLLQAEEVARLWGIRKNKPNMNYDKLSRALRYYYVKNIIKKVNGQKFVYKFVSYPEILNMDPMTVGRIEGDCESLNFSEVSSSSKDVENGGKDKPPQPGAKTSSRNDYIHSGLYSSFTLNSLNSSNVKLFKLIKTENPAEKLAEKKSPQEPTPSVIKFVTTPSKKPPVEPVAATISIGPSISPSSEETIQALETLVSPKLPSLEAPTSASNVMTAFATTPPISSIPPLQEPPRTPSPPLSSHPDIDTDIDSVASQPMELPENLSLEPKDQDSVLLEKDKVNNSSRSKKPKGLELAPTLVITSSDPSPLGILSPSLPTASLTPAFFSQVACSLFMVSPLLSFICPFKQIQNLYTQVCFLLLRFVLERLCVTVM
# Method in brief: as §1
# ETV2 = target: T4, ETV2 (Homo sapiens, UniProt O00321 1-342)
# T4 sequence: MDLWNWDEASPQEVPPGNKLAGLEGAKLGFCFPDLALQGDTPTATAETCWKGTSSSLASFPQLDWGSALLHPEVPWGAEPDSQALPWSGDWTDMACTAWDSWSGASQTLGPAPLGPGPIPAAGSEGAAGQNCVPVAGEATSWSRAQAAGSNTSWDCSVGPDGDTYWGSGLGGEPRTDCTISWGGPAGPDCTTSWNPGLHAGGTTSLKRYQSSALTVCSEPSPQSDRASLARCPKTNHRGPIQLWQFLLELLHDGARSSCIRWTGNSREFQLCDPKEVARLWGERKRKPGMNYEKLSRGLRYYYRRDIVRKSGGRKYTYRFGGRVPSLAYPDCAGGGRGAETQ
# Method in brief: as §1
# ETV1 = ETV1 (Homo sapiens, UniProt P50549 1-477)
# Method in brief: as §1
# ETV3L = target: T5, ETV3L (Homo sapiens, UniProt Q6ZN32 1-361)
# T5 sequence: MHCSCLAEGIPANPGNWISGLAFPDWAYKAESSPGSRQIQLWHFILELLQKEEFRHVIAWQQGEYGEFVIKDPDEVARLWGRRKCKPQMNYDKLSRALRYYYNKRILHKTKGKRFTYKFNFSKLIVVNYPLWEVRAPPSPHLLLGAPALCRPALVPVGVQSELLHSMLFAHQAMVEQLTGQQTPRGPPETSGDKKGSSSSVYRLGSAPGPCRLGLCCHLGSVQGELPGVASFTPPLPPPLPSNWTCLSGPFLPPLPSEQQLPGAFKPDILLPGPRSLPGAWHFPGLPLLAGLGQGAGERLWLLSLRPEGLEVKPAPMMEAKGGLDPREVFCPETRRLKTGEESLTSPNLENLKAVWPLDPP
# Method in brief: as §1
# ETS2 = target: T6, ETS2 (Homo sapiens, UniProt P15036 1-469)
# T6 sequence: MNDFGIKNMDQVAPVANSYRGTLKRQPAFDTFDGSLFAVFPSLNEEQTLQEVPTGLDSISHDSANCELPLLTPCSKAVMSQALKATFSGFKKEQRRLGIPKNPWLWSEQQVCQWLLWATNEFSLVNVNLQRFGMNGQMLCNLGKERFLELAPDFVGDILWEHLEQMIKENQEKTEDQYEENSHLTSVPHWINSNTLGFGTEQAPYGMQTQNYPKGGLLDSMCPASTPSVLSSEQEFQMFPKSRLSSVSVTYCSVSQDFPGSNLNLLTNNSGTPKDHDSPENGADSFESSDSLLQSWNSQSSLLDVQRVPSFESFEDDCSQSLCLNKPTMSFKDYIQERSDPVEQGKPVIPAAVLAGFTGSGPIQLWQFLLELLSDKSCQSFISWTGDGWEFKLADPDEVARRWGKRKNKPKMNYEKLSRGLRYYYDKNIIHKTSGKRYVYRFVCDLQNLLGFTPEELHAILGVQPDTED
# Method in brief: as §1
# SPDEF = target: T7, SPDEF (Homo sapiens, UniProt O95238 1-335)
# T7 sequence: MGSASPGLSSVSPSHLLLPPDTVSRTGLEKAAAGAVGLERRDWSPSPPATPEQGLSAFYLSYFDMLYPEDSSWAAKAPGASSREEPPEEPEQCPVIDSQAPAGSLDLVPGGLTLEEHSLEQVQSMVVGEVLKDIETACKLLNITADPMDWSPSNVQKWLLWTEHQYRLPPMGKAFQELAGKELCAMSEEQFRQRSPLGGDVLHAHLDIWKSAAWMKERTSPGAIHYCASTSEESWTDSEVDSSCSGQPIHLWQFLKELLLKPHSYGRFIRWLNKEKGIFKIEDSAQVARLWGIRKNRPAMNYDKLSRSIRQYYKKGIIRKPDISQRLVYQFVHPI
# Method in brief: as §1
# ETV7 = target: T8, ETV7 (Homo sapiens, UniProt Q9Y603 1-341)
# T8 sequence: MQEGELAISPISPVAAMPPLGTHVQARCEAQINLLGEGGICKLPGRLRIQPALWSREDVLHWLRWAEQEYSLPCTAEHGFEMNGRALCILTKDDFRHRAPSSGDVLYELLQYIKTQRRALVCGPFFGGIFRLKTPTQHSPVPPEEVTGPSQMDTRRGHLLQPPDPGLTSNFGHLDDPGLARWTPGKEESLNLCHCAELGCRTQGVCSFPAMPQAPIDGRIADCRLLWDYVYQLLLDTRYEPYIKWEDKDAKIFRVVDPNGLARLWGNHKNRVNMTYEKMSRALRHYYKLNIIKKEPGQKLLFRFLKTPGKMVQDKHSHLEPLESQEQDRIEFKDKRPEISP
# Method in brief: as §1
# ETV3 = target: T9, ETV3 (Homo sapiens, UniProt P41162-2 1-143)
# T9 sequence: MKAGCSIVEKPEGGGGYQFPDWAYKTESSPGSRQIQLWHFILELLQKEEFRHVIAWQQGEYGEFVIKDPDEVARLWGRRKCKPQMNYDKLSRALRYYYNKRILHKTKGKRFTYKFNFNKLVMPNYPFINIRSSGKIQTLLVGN
# Method in brief: as §1
# ETV6 = ETV6 (Homo sapiens, UniProt P41212 1-452)
# Method in brief: as §1
# GABPA = target: T10, GABPA (Homo sapiens, UniProt Q06546 1-454)
# T10 sequence: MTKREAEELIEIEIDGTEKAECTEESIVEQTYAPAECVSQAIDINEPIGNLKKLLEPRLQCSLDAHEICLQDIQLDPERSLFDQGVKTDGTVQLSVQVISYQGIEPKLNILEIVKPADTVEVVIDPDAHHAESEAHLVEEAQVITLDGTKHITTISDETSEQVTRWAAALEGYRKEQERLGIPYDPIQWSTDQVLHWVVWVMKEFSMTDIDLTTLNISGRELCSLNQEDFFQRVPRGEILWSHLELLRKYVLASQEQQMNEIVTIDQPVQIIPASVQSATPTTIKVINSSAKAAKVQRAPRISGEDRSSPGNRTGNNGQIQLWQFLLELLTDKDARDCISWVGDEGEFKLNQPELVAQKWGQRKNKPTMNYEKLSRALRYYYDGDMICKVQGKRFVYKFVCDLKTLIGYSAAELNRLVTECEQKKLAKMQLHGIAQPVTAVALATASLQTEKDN
# Method in brief: as §1
# ELF1 = ELF1 (Homo sapiens, UniProt P32519 1-619)
# Method in brief: as §1
# ELF4 = ELF4 (Homo sapiens, UniProt Q99607 1-663)
# Method in brief: as §1
# ELF3 = target: T11, ELF3 (Homo sapiens, UniProt P78545 1-371)
# T11 sequence: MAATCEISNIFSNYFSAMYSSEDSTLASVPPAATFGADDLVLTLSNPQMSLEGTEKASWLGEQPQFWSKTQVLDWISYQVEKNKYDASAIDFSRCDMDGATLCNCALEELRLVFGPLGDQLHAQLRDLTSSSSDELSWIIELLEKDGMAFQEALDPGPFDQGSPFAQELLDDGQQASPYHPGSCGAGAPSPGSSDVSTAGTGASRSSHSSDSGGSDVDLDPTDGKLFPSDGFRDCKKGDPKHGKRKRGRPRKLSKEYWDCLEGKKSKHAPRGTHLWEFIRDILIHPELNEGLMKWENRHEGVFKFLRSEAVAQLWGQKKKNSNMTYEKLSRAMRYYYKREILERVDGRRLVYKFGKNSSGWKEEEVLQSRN
# Method in brief: as §1
# ERF = target: T12, ERF (Homo sapiens, UniProt P50548 1-548)
# T12 sequence: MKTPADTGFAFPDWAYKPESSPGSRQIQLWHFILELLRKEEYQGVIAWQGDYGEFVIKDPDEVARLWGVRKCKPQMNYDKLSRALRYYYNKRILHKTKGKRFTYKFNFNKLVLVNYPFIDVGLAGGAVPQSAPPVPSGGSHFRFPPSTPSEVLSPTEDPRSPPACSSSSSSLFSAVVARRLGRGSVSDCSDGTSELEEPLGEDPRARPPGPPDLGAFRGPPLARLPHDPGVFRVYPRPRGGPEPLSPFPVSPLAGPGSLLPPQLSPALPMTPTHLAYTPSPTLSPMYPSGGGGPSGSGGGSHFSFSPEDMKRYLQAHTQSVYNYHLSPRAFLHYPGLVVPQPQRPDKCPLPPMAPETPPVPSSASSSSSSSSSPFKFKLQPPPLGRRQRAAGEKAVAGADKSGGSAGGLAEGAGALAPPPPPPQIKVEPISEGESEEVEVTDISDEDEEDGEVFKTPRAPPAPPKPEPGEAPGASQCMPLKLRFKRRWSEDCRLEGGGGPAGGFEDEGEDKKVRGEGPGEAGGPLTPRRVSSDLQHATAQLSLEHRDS
# Method in brief: as §1
# Chain of ETV6 (P41212 whole entry): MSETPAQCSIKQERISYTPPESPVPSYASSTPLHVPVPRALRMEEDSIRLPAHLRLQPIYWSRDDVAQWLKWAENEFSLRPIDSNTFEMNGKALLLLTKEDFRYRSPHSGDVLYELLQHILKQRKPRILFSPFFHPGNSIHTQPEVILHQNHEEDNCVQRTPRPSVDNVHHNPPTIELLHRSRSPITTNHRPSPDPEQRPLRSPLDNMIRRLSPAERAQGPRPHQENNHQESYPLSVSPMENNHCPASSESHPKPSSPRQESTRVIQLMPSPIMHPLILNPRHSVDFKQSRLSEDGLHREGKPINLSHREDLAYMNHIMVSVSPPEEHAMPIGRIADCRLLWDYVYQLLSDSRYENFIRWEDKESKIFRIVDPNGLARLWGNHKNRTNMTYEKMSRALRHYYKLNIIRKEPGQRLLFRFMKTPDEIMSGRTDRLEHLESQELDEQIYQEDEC
# Chain of ETV1 (P50549 whole entry): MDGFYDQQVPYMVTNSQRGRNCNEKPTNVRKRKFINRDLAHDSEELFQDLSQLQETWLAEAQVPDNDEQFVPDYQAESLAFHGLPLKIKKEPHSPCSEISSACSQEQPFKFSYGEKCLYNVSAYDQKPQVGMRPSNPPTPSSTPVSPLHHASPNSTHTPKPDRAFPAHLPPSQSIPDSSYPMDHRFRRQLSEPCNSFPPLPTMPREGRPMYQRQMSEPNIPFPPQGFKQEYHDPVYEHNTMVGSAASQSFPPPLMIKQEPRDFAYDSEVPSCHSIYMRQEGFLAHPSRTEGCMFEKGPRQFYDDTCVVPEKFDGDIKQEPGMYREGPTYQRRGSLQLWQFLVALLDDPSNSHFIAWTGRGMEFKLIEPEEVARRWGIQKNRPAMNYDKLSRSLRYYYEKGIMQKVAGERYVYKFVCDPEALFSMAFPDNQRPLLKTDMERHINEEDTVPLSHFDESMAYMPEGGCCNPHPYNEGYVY
# Chain of ETV5 (P41161 whole entry): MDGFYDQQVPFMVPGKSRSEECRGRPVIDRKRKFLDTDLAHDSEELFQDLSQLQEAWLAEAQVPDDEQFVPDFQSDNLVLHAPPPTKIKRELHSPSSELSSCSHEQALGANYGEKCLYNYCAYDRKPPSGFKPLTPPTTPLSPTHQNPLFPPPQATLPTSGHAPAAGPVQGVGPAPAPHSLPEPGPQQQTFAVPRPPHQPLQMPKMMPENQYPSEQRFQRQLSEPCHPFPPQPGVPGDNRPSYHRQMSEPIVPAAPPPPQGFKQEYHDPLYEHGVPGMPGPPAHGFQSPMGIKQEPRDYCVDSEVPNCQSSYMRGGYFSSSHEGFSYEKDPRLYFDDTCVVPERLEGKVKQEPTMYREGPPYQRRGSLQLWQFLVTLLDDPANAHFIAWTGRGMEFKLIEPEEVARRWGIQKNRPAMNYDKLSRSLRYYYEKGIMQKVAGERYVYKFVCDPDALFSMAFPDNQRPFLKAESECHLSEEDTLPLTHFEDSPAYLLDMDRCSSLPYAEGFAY
# Chain of ELF4 (Q99607 whole entry): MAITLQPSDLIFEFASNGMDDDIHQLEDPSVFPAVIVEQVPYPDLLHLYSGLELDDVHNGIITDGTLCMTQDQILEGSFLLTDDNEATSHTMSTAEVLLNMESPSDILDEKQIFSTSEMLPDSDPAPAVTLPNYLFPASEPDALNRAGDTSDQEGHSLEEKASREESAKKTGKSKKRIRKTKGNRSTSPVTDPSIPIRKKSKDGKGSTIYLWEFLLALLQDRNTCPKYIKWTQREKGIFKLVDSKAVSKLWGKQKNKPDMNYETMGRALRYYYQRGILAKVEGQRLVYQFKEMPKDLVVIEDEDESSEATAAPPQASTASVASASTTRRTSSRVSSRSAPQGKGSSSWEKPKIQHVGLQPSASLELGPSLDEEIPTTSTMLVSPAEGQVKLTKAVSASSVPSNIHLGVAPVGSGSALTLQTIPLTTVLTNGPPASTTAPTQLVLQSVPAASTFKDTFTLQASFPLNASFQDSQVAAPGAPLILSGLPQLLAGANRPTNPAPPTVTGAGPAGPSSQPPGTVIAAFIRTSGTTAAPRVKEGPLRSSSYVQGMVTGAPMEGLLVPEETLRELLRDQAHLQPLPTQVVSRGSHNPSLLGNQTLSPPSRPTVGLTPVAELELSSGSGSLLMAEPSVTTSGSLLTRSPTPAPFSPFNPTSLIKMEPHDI
# Chain of ELF1 (P32519 whole entry): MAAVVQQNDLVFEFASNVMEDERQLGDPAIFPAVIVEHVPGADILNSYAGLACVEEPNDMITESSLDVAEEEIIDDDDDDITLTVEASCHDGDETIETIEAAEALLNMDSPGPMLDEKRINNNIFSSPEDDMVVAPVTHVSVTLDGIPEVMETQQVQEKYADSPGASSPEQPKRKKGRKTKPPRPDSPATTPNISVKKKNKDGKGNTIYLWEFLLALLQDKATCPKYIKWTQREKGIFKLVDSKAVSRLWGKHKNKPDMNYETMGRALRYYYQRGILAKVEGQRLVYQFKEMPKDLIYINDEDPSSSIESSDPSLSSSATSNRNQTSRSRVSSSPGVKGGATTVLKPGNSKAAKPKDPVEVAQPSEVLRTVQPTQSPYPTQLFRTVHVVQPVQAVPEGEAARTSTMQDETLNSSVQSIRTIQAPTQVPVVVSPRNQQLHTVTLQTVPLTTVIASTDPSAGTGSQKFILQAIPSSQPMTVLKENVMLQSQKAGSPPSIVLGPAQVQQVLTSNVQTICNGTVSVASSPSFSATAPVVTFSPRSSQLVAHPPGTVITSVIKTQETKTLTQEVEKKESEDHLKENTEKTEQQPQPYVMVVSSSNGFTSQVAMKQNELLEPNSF
Sequence,binding signal (ELK1),binding signal (ERG),binding signal (ETV5),binding signal (ELK4),binding signal (ETV2),binding signal (ETV1),binding signal (ETV3L),binding signal (ETS2),binding signal (SPDEF),binding signal (ETV7),binding signal (ETV3),binding signal (ETV6),binding signal (GABPA),binding signal (ELF1),binding signal (ELF4),binding signal (ELF3),binding signal (ERF)
TCAGTT,"1.03 fold enrichment (6-mer frequency, TF over GST control)","1.03 fold enrichment (6-mer frequency, TF over GST control)","1 fold enrichment (6-mer frequency, TF over GST control)","1.08 fold enrichment (6-mer frequency, TF over GST control)","1.05 fold enrichment (6-mer frequency, TF over GST control)","1.04 fold enrichment (6-mer frequency, TF over GST control)","1.05 fold enrichment (6-mer frequency, TF over GST control)","1.04 fold enrichment (6-mer frequency, TF over GST control)","1.04 fold enrichment (6-mer frequency, TF over GST control)","1.02 fold enrichment (6-mer frequency, TF over GST control)","1.05 fold enrichment (6-mer frequency, TF over GST control)","1.03 fold enrichment (6-mer frequency, TF over GST control)",–,–,–,–,–
GCAAAC,"1.03 fold enrichment (6-mer frequency, TF over GST control)",–,"1.01 fold enrichment (6-mer frequency, TF over GST control)","1.02 fold enrichment (6-mer frequency, TF over GST control)",–,"1.03 fold enrichment (6-mer frequency, TF over GST control)","1.05 fold enrichment (6-mer frequency, TF over GST control)",–,–,–,"1.04 fold enrichment (6-mer frequency, TF over GST control)","1.06 fold enrichment (6-mer frequency, TF over GST control)","1.01 fold enrichment (6-mer frequency, TF over GST control)","1.01 fold enrichment (6-mer frequency, TF over GST control)","1.06 fold enrichment (6-mer frequency, TF over GST control)","1.13 fold enrichment (6-mer frequency, TF over GST control)","1.01 fold enrichment (6-mer frequency, TF over GST control)"
